Our source for the sensor-assay potency score (higher = more potent) values is the OligoGym collection.
Also: reference of the scale not given here.

One test deals with HBA2. Briefly: pooled miR-30 sensor sort-seq; sequence = guide strand. To be noted: shRNA.
AGGGCCGGTGCAAGGAGGGGAG: the sensor-assay potency score (higher = more potent) is -1.98.
Regarding TGGCTTAGGAGCTTGAAGTTGA, the sensor-assay potency score (higher = more potent) is -0.42.
For the sequence TTATTCAAAGACCAGGAAGGGC, the sensor-assay potency score (higher = more potent) is -1.06.
Take TTCAAAGACCAGGAAGGGCCGG: the sensor-assay potency score (higher = more potent) is -0.416.
Consider TGCAAGGAGGGGAGGAGGGCCC, for which the sensor-assay potency score (higher = more potent) was -1.68.
The same measure, in the same setting: the value for AAGACCAGGAAGGGCCGGTGCA was -1.15; that for TATTCAAAGACCAGGAAGGGCC was -0.938; that for TTGGGAGGCCCAGCGGGCAGGA was -2.
Same read-out and setting: as for TCAAAGACCAGGAAGGGCCGGT, the figure is 0.259; as for AAGTAGGTCTTGGTGGTGGGGA, -0.536.
On the same count and under the same terms, the value for AGGAAGGGCCGGTGCAAGGAGG was -2.16; that for TTTATTCAAAGACCAGGAAGGG was -0.785.
As for AAGTTGACCGGGTCCACCCGAA, the sensor-assay potency score (higher = more potent) was -0.435.
The same measure, in the same setting: the value for AAGGGCCGGTGCAAGGAGGGGA was -0.735; that for AGACCAGGAAGGGCCGGTGCAA was -1.65.

The target of another test is HBB. The test is described as above. To be noted: shRNA.
Turning to ACCACCAACTTCATCCACGTTC, the sensor-assay potency score (higher = more potent) was -1.74.
On the same count and under the same terms, the value for TAGACCACCAGCAGCCTGCCCA was -0.865.
On the same count and under the same terms, as for ATCAGGAGTGGACAGATCCCCA, the figure is -1.55.
On the same count and under the same terms, the value for AACTTCATCCACGTTCACCTTG was -0.552.
